Test results taken from PubChem BioAssay (Tox21).
Records with an inconclusive call do not appear. Calls of active or inactive are those of the source. Unless noted, the call rests on the fitted dose curve; in most records, active means well fitted curve in the direction sought with a large enough effect in the repeat runs; inconclusive means weak or mixed curves; inactive means no such curve, though single readings can be large; an effect the other way counts as inactive or inconclusive.

Legend:
[1] = qHTS assay for small molecule agonists of the p53 signaling pathway (AID 651631; calls by dose curve; further: nearly all actives have a fitted effect of over 15% in size)
In short: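 Read-out is beta-lactamase FRET fluorescence measured 2 h after substrate addition at room temperature, in HCT-116 cells with a p53 response element-driven reporter exposed to compounds for 16 h at 37 °C.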

[2] = qHTS assay for small molecule agonists of the p53 signaling pathway - cell viability (AID 651633; calls by dose curve;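 further: p53RE-bla HCT reporter cells with a stable beta-lactamase p53 reporter; series mostly up to about 83 µM; nearly all actives have a fitted effect of over 30% in size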)
In short: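 p53RE-bla cells were treated with compound for 16 hours at 37 C. Cytotoxicity was then measured as CellTiter-Glo luminescence after 30 min at room temperature.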

[3] = qHTS assay for small molecules that induce genotoxicity in human embryonic kidney cells expressing luciferase-tagged ATAD5 - cell viability (AID 651634; calls by dose curve; further: nearly all actives have a fitted effect of over 25% in size)
In short: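 15.5 hr compound or vehicle exposure of HEK293T cells expressing luciferase-tagged ATAD5 at 37C; live-cell protease activity is read by fluorescence after 30 min of CellTiter-Fluor.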

[4] = qHTS assay for small molecule disruptors of the mitochondrial membrane potential - cell viability (AID 720634; calls by dose curve;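 further: human HepG2 liver cancer cells; series mostly up to about 83 µM; nearly all actives have a fitted effect of over 20% in size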)
In short: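 In this qHTS format, HepG2 cells plated overnight were pinned with compound, incubated 1 hr, and assayed for ATP luminescence with CellTiter-Glo after m-MPI dye addition.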

[5] = qHTS assay for small molecule disruptors of the mitochondrial membrane potential (AID 720635); further: potency means the concentration at half of the fitted maximal effect
In short: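 HepG2 cells exposed to compound 1 hr at 37C, then Mito-MPS dye 30 min. Ratio read of aggregate (540/590 nm) versus monomer (490/535 nm) fluorescence.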

[6] = qHTS assay to test for compound auto fluorescence at 590 nm (red) in HepG2 cells (AID 720674)
In short: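 HepG2 cells, 2,000 per well in MEM with 10% FBS, attached overnight at 37 C, then got 23 nL compound or DMSO. After 1 hr at 37 C, 5% CO2, red fluorescence was read at 540/590 nm against Rose Bengal sodium as reference.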

[7] = qHTS assay to test for compound auto fluorescence at 535 nm (green) in HepG2 cells (AID 720675)
[8] = qHTS assay to test for compound auto fluorescence at 460 nm (blue) in HEK293 cells (AID 720678)
In short: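 HEK293 cells (2,000 per well, medium with 10% dialyzed FBS) attached for 4-5 hr at 37C, then received compound and stood overnight at 37C, 5% CO2. Blue fluorescence was read at Ex/Em 405/460 nm and expressed relative to triamterene.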

[9] = qHTS assay to test for compound auto fluorescence at 590 nm (red) in HEK293 cells (AID 720679)
In short: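 HEK293 cells (2,000/well, medium with 10% dialyzed FBS) attached for 4-5 hr at 37C, received 23 nL compound and were incubated overnight at 37C, 5% CO2. Red fluorescence was then read at 540/590nm Ex/Em, referenced to Rose Bengal sodium.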

[10] = qHTS assay to test for compound auto fluorescence at 460 nm (blue) in HEK293 cell free culture (AID 720681)
In short: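 Compounds were added to cell-free DMEM with 10% FBS and fluorescence read directly. The blue channel used 405 nm excitation and 460 nm emission, with triamterene as the reference fluorophore.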

[11] = qHTS assay to test for compound auto fluorescence at 535 nm (green) in HEK293 cell free culture (AID 720682)
In short: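 Fluorescein serves as the green reference fluorophore; each compound's intrinsic emission at 535 nm (excitation 485 nm) is reported as an equivalent amount of that dye, measured in serum-containing DMEM without cells.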

[12] = qHTS assay to test for compound auto fluorescence at 590 nm (red) in HEK293 cell free culture (AID 720683)
In short: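 Cell-free wells of DMEM with 10% FBS received compound, and intrinsic fluorescence was read at excitation/emission 540/590 nm. Values expressed as equivalence to Rose Bengal sodium.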

[13] = qHTS assay to test for compound auto fluorescence at 590 nm (red) in HepG2 cell free culture (AID 720684)
In short: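 Auto fluorescence equivalency versus Rose Bengal sodium, red channel Ex/Em 540/590 nm; compounds in cell-free MEM/10% FBS; DMSO vehicle control.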

[14] = qHTS assay to test for compound auto fluorescence at 460 nm (blue) in HepG2 cell free culture (AID 720685)
In short: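 Cell-free plates of MEM plus 10% FBS received 23 nL compound or DMSO vehicle; blue-channel (405/460 nm) intensity scored against triamterene as reference fluorophore.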

[15] = qHTS assay to test for compound auto fluorescence at 535 nm (green) in HepG2 cell free culture (AID 720686)
[16] = qHTS assay to test for compound auto fluorescence at 460 nm (blue) in HepG2 cells (AID 720687)
In short: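 HepG2 cells in MEM with 10% FBS, attached overnight at 37 C, were exposed to compound or DMSO for 1 hr at 37 C, 5% CO2. Blue fluorescence was read at 405/460 nm, with triamterene as reference fluorophore.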

[17] = target: Glucocorticoid receptor (Homo sapiens) (UniProt P04150); assay: qHTS assay to identify small molecule agonists of the glucocorticoid receptor (GR) signaling pathway (AID 720691; active means well fitted activation curve with a large enough effect in the signal ratio in the repeat runs, not every such curve was filed as active; the % refers to the signal ratio)
In short: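 Measures GR pathway activation through a GRE-beta-lactamase reporter stably integrated in HeLa cells, with 18 h compound treatment at 37 C and fluorescence detection using a FRET substrate.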

[18] = target: Glucocorticoid receptor (Homo sapiens) (UniProt P04150); assay: qHTS assay to identify small molecule antagonists of the glucocorticoid receptor (GR) signaling pathway (AID 720692; active means well fitted inhibition curve with a large enough effect in the signal ratio in the repeat runs, not every such curve was filed as active; the % refers to the signal ratio)
In short: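 Tox21 10K library screened in concentration-response for blockade of dexamethasone (5 nM final)-induced GRE-bla reporter activity in HeLa cells; 18 h treatment, fluorescence read.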

[19] = qHTS assay to test for compound auto fluorescence at 535 nm (green) in HEK293 cells (AID 720680)
[20] = qHTS assay for small molecules that induce genotoxicity in human embryonic kidney cells expressing luciferase-tagged ATAD5 (AID 651632); further: nearly all actives have a fitted effect of over 15% in size
In short: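 Concentration-response screen for ATAD5 upregulation in HEK293T luciferase reporter cells; 16 hr treatment at 37C, then luminescence after 30 min with Amplite at room temperature.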
On the % scale 0 is the no-effect control and ±100 the full control effect.

Glucocorticoid receptor (Homo sapiens), sequence (P04150 whole entry, looked up): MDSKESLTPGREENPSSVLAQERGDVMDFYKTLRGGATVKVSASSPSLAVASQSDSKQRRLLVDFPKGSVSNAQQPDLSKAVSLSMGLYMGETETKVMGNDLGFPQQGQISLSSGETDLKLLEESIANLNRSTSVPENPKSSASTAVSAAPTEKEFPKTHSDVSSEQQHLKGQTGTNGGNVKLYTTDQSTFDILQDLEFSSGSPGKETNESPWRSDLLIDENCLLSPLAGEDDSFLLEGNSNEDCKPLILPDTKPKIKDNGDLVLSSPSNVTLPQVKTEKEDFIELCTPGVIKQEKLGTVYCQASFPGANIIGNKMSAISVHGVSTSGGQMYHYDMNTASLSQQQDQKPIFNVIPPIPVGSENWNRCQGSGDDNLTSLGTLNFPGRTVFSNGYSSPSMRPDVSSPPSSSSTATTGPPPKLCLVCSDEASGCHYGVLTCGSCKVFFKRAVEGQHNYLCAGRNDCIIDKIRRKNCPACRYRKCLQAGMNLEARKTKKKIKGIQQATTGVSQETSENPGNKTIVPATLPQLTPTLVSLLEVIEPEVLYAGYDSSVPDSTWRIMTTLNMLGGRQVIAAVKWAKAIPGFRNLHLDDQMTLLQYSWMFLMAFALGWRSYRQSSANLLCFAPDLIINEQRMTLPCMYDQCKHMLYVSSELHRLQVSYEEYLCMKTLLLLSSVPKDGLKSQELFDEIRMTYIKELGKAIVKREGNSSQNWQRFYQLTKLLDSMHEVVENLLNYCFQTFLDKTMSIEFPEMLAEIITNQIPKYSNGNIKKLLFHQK

FC(F)(F)C(Cl)(Cl)Cl
inactive: Potency [1] | Potency [2] | Potency [3] | Potency [4] | Potency [5] | outcome [6] | outcome [7] | outcome [8] | outcome [9] | outcome [10] | outcome [11] | outcome [12] | outcome [13] | outcome [14] | outcome [15] | outcome [16]

O=C(C(Cl)Cl)N1CCOC12CCCCC2
inactive: Potency [1] | Potency [2] | Potency [3] | Potency [4] | outcome [6] | outcome [7] | outcome [8] | outcome [9] | outcome [10] | outcome [11] | outcome [12] | outcome [13] | outcome [15] | outcome [16] | Potency [17] | Potency [18]

ClC(Cl)Cl
inactive: Potency [1] | Potency [2] | Potency [3] | Potency [4] | Potency [5] | outcome [6] | outcome [7] | outcome [8] | outcome [9] | outcome [19] | outcome [10] | outcome [11] | outcome [12] | outcome [13] | outcome [14] | outcome [15] | outcome [16] | Potency [17] | Potency [18]

Cc1c(-c2ccccc2)oc2c(C(=O)OCCN3CCCCC3)cccc2c1=O
inactive: Potency [1] | Potency [4] | Potency [5] | fluorescence, relative to Rose Bengal [6] 0.822% [at 18.6 µM] | fluorescence, % of fluorescein control [7] 0.273% [at 18.6 µM] | fluorescence, % of triamterene [8] -0.209% [at 18.6 µM] | fluorescence, % of fluorescent control [9] 0.0102% [at 18.6 µM] | fluorescence, % of fluorescein [19] -0.0807% [at 18.6 µM] | fluorescence, % of fluorescent control [10] 0.0764% [at 18.6 µM] | activity change [11] -0.0846% [at 18.6 µM] | fluorescence, % of fluorescent control [12] -0.0474% [at 18.6 µM] | fluorescence, % of Rose Bengal [13] -0.137% [at 18.6 µM] | fluorescence, % of fluorescein control [15] 0.0304% [at 18.6 µM] | fluorescence, % of fluorescent control [16] -0.0666% [at 18.6 µM] | Potency [17] | Potency [18]

CN(C)Cc1ccccc1
inactive: Potency [1] | Potency [2] | Potency [3] | Potency [4] | Potency [5] | outcome [6] | outcome [7] | outcome [8] | outcome [9] | outcome [19] | outcome [10] | outcome [11] | outcome [12] | outcome [13] | outcome [14] | outcome [15] | outcome [16] | Potency [17] | Potency [18]

CC(C)C(=O)OC/C=C/c1ccccc1
inactive: Potency [1] | Potency [3] | Potency [4] | Potency [5] | outcome [6] | outcome [7] | outcome [8] | outcome [9] | outcome [19] | outcome [10] | outcome [11] | outcome [12] | outcome [13] | outcome [14] | outcome [15] | outcome [16] | Potency [17] | Potency [18]

O=C(O[C@@H](C(=O)O)[C@@H](OC(=O)c1ccccc1)C(=O)O)c1ccccc1
inactive: Potency [1] | Potency [2] | Potency [3] | Potency [4] | Potency [5] | outcome [6] | outcome [7] | outcome [8] | outcome [9] | outcome [19] | outcome [10] | outcome [11] | outcome [12] | outcome [13] | outcome [15] | outcome [16] | Potency [17] | Potency [18]

CN1CCC[C@@H]1Cc1c[nH]c2ccc(CCS(=O)(=O)c3ccccc3)cc12
inactive: Potency [20] | Potency [2] | Potency [3] | Potency [4] | Potency [5] | outcome [6] | outcome [7] | outcome [8] | outcome [9] | outcome [19] | outcome [10] | outcome [11] | outcome [12] | outcome [13] | outcome [14] | outcome [15] | outcome [16]

CC(C)NCC(O)COc1ccc(CCOCC2CC2)cc1 (configuration not stated)
inactive: Potency [1] | Potency [2] | Potency [3] | Potency [4] | Potency [5] | outcome [6] | outcome [7] | outcome [8] | outcome [9] | outcome [19] | outcome [10] | outcome [11] | outcome [12] | outcome [13] | outcome [14] | outcome [15] | outcome [16] | Potency [17] | Potency [18]

CN(C)CCOc1ccccc1Cc1ccccc1
active: Potency [5] 2.66 µM
inactive: Potency [20] | Potency [2] | Potency [3] | Potency [4] | outcome [6] | outcome [7] | outcome [8] | outcome [9] | outcome [19] | outcome [10] | outcome [11] | outcome [12] | outcome [13] | outcome [14] | outcome [15] | outcome [16]

C=CCCC=C
inactive: Potency [1] | Potency [2] | Potency [3] | Potency [4] | outcome [6] | outcome [7] | outcome [8] | outcome [9] | outcome [19] | outcome [10] | outcome [11] | outcome [12] | outcome [13] | outcome [14] | outcome [15] | outcome [16]

Cc1cc2nc(N)sc2cc1C
inactive: Potency [1] | Potency [2] | Potency [3] | Potency [4] | outcome [6] | outcome [7] | outcome [8] | outcome [9] | outcome [10] | outcome [11] | outcome [12] | outcome [13] | outcome [14] | outcome [15] | outcome [16] | Potency [17] | Potency [18]
active: Potency [5] 49 µM

OCCN1CCN(CCO)CC1
inactive: Potency [1] | Potency [2] | Potency [3] | Potency [4] | outcome [6] | outcome [7] | outcome [8] | outcome [9] | outcome [19] | outcome [10] | outcome [11] | outcome [12] | outcome [13] | outcome [15] | outcome [16] | Potency [17]

C1CCOC1
inactive: Potency [1] | outcome [6] | outcome [7] | outcome [8] | outcome [9] | outcome [19] | outcome [10] | outcome [11] | outcome [12] | outcome [13] | outcome [14] | outcome [15] | outcome [16] | Potency [17] | Potency [18]

CCCCNc1ccc(C(=O)OCCN(CC)CC)cc1
inactive: Potency [20] | Potency [2] | Potency [3] | Potency [4] | Potency [5] | outcome [6] | outcome [7] | outcome [8] | outcome [9] | outcome [19] | outcome [10] | outcome [11] | outcome [12] | outcome [13] | outcome [14] | outcome [15] | outcome [16]
